Most compounds without a hit are left out; they make up all but 1.7% or so of the library.
Imprint erasure = qHTS Assay for Compounds that Induce Erasure of Genomic Imprints; mouse ES Peg3-LacZ reporter, beta-gal luminescence, 40 h; Potency, µM (titrated, usually from 60.7 µM), for inactives: at the highest dose activity change, positive = activation, actives largely listed as activators; 0.02% of 110,000 active; AID 1948, 2009
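Readout: BetaGlo luminescence (5 min, room temp) for LacZ from the normally silent maternal Peg3 allele in female Peg3LacZ-Neo ES cells. Cells 300/well, 40 h, 37C, 5% CO2. Data normalized per plate to negative controls.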
p53ts 32C kill = qHTS Screen for Compounds that Selectively Target Cancer Cells with p53 Mutations: Cytotoxicity of p53ts Cells at the Permissive Temperature | H1299-p53A138V at 32C, ATP luminescence viability, 24 h | Potency, µM (top dose mostly 46.1 µM), inactives show at the highest dose activity change, negative = cytotoxicity, hits mostly cytotoxic | 0.93% of 130,000 active | AID 924, 2007;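 further: 0% = DMSO and -100% = full killing by reference compound; nearly all actives have a fitted effect of over 55% in size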
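ATP-content luminescence (ATPlite) read-out after 24 h compound exposure at 32C in H1299-p53A138V cells (600/well). Tested up to 46 uM. Normalized to DMSO (0%) and 100 uM tamoxifen (100% killing); Hill-fit AC50.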
IkB sig inh = IkB Signaling; ABC-DLBCL IkBa-CBG/CBR dual luciferase ratio, 4 h; response scale: scaled: untreated 0%, proteasome inhibitor 100%; AID 445, 2006; Potency, µM (series often up to 57.1 µM), without a hit: at the highest dose IkBa stabilization activation; 0.04% of 110,000 active; active means well fitted curve in the direction sought with a large enough effect in the signal ratio, not every such curve was filed as active; inconclusive means small, poorly fitted or top-dose-only effect, or a change in a side signal; the % refers to the signal ratio;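 further: the direction sought is a rising ratio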
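Luminescence ratio of IκBα-fused green versus native red beetle luciferase in OCI-Ly3 cells, 4 h post-doxycycline with compound; red signal alone, scaled from basal (0%) to zero light (-100%), flagged nonspecific or cytotoxic effects.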
p53ts 39C kill = qHTS Screen for Compounds that Selectively Target Cancer Cells with p53 Mutations: Cytotoxicity of p53ts Cells at the Nonpermissive Temperature; H1299-p53A138V viability at 39C, ATP luminescence, 24 h; Potency, µM (doses to about 46.1 µM), without a hit: at the top dose activity change, negative = cell killing, usual class: cytotoxic; 1.5% of 130,000 active; further: on the % scale 0 is the no-effect control and ±100 the full control effect; nearly all actives have a fitted effect of over 55% in size
* hit, by the source's call; ! = not active in a repeat; [ ] = remark or other dose. Unless noted, the call rests on the fitted dose curve; in most records, active means well fitted curve in the direction sought with a large enough effect; inconclusive means small, poorly fitted or top-dose-only effect, or another doubt; inactive means no such curve, though single readings can be large; an effect the other way counts as inactive or inconclusive. Potency means the concentration at half of the fitted maximal effect.

How did COc1ccccc1C1Nc2c(sc3nc(C)cc(C)c23)C(=O)N1c1ccccc1 (stereo unspecified) do in these assays?
Imprint erasure: -7%[10.9 µM]; p53ts 32C kill: inconclusive; IkB sig inh: inconclusive; p53ts 39C kill: 13µM*

How did C=C(C)Cn1c(SCC#N)nc2ccccc2c1=O do in these assays?
Imprint erasure: 1µM*; p53ts 32C kill: -5%; IkB sig inh: -2%; p53ts 39C kill: -8%

Results for Cn1c(=O)c2c([nH]c(=O)n2Cc2ccc(Cl)cc2Cl)n(C)c1=O ?
Imprint erasure: -2%[10.9 µM]; p53ts 32C kill: -5%; IkB sig inh: 0%; p53ts 39C kill: -5%

Results for COc1ccc(OC)c(CCNC(=O)c2cc3c(s2)-c2c(C)cccc2OC3)c1 ?
Imprint erasure: -2%[10.9 µM]; p53ts 32C kill: 12%; IkB sig inh: inconclusive; p53ts 39C kill: -15%

What do the screens show for `CCNC(=O)c1ccc2c(c1)nc1n2CCCCC1`?
Imprint erasure: -16%[10.9 µM]; p53ts 32C kill: inconclusive; IkB sig inh: 0%; p53ts 39C kill: inconclusive

Results for Cc1ccc(-c2nc(-c3ccccn3)no2)cc1 ?
p53ts 32C kill: 0.5µM*; p53ts 39C kill: 0.4µM*

How did CCn1cnc2cc(NC(=O)c3ccco3)ccc21 do in these assays?
p53ts 32C kill: 13µM*; p53ts 39C kill: 8.9µM*

Results for O=C(N/N=C/c1ccccc1O)c1cc(-c2ccccc2)n[nH]1 ?
p53ts 32C kill: -28%; p53ts 39C kill: 16µM*

What do the screens show for `Cc1cc(C)cc(NC(=O)C(NS(=O)(=O)c2cccc3nsnc23)c2ccccc2)c1` (stereo unspecified)?
Imprint erasure: -4%[10.9 µM]; p53ts 32C kill: 14%; IkB sig inh: inconclusive; p53ts 39C kill: 16%

How did CCCOC(=O)Nc1ccc(N2CCCCC2)cc1 do in these assays?
Imprint erasure: -44%; p53ts 32C kill: 13µM*; IkB sig inh: 1%; p53ts 39C kill: 16µM*

Results for COc1cccc(NC(=O)CSc2nnc(-c3ccc(C)cc3)o2)c1 ?
Imprint erasure: -85%; p53ts 32C kill: -22%; IkB sig inh: 11%; p53ts 39C kill: inconclusive

How did COc1cccc(-c2cc(C(=O)N3CCN(c4ncccn4)CC3)c3ccccc3n2)c1 do in these assays?
Imprint erasure: -11%; p53ts 32C kill: 13µM*; IkB sig inh: inconclusive; p53ts 39C kill: inconclusive

How did COc1cccc(-c2cc(NCc3cccc(C)c3)ncn2)c1 do in these assays?
Imprint erasure: -13%; p53ts 32C kill: -8%; IkB sig inh: 1%[11.4 µM]; p53ts 39C kill: -26%

How did COc1cccc(C(=O)COC(=O)C(C)N2C(=O)c3ccccc3C2=O)c1 (stereo unspecified) do in these assays?
Imprint erasure: 3%; p53ts 32C kill: -3%; IkB sig inh: 0%; p53ts 39C kill: 11%

Results for CC(C)(C(=O)O)c1ccc([C@@H](O)CCCN2CCC(C(O)(c3ccccc3)c3ccccc3)CC2)cc1 ?
IkB sig inh: -2%

What do the screens show for `CCNC(=O)c1c(NC(=O)c2nc(S(=O)(=O)CC)ncc2Cl)sc2c1CCCC2`?
Imprint erasure: -39%[10.9 µM]; p53ts 32C kill: inconclusive; IkB sig inh: inconclusive; p53ts 39C kill: 3.2µM*

How did Cc1ccc2scc(N3CCC(C)CC3)c(=O)c2c1 do in these assays?
Imprint erasure: -2%[10.9 µM]; p53ts 32C kill: inconclusive; IkB sig inh: 25%; p53ts 39C kill: inconclusive

Results for CCOc1ccccc1NC(=O)c1cc2ccc3cccnc3c2[nH]1 ?
Imprint erasure: 11%[10.9 µM]; p53ts 32C kill: -13%; IkB sig inh: 3%; p53ts 39C kill: inconclusive

What do the screens show for `Cc1oc2ccc(O)c(CN3CCCC3)c2c1C(=O)Nc1ccccc1`?
Imprint erasure: -7%[10.9 µM]; p53ts 32C kill: 14%; IkB sig inh: -3%; p53ts 39C kill: -7%

What do the screens show for `O=c1c2c(nc3c(-c4ccc(Cl)cc4)c[nH]n13)CCCC2`?
Imprint erasure: -9%; p53ts 32C kill: -16%; IkB sig inh: inconclusive; p53ts 39C kill: 20µM*

What do the screens show for `C[N+](C)(C)C(C1=CCCC1=O)c1ccccc1` (stereo unspecified)?
Imprint erasure: -12%[10.9 µM]
